# What was measured:
# Assay in all cases: DAPPL (digital affinity profiling via proximity ligation, sequencing); 10 mM Tris-HCl pH 7.5, 50 mM NaCl, 1 mM DTT, 4% glycerol, room temperature, 30 min; GST-TFs on glutathione beads, 16-mer random dsDNA library, 0.1% formaldehyde crosslink after washing; high values mean tight binding
# Details in all cases: protein: recombinant; tags: N-terminal GST; dsDNA, one strand shown
# [1] = biological target: ETV5 (Homo sapiens, UniProt P41161 1-510)
# In short: (§1)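 The binding signal reported is, for every hexamer, its read frequency for a factor over its read frequency for the tag-only sample. Reads came from pools of yeast-expressed, GST-fused human transcription factors on glutathione beads, barcoded with DNA and mixed with that sample, which were incubated with 200 nmole of a random double-stranded 16-mer DNA library in Tris/NaCl/DTT/glycerol buffer at room temperature for 30 min. After washing, the pools were crosslinked with 0.1% formaldehyde, proximity-ligated with BsaI/T4 ligase for 1 h at 37 °C, PCR-amplified and sequenced on an Illumina NextSeq500.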
# [2] = biological target: T1, SPIC (Homo sapiens, UniProt Q8N5J4 1-248)
# T1 sequence: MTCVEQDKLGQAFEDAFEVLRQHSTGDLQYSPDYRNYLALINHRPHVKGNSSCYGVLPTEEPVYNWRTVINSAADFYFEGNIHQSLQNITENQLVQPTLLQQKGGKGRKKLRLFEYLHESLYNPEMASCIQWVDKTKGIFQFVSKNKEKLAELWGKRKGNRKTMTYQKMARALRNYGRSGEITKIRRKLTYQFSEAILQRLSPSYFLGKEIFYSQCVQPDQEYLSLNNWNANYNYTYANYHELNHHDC
# In short: as §1
# [3] = biological target: ELF4 (Homo sapiens, UniProt Q99607 1-663)
# In short: as §1
# [4] = biological target: ETV1 (Homo sapiens, UniProt P50549 1-477)
# In short: as §1
# [5] = biological target: T2, ERF (Homo sapiens, UniProt P50548 1-548)
# T2 sequence: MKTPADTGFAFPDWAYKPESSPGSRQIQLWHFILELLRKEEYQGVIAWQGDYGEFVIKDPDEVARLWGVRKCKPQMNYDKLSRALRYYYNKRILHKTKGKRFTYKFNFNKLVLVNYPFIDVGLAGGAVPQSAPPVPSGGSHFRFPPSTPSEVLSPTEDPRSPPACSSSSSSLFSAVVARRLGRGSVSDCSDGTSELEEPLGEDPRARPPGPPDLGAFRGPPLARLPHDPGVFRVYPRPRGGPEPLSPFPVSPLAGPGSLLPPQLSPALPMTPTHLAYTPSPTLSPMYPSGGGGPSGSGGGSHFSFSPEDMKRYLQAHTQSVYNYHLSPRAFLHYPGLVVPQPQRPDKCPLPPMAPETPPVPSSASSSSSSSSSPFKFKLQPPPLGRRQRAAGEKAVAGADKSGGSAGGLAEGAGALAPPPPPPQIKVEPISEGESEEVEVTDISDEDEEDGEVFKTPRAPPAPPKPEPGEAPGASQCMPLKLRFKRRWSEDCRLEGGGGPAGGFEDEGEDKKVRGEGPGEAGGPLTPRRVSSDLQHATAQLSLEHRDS
# In short: as §1
# [6] = biological target: T3, ETV3L (Homo sapiens, UniProt Q6ZN32 1-361)
# T3 sequence: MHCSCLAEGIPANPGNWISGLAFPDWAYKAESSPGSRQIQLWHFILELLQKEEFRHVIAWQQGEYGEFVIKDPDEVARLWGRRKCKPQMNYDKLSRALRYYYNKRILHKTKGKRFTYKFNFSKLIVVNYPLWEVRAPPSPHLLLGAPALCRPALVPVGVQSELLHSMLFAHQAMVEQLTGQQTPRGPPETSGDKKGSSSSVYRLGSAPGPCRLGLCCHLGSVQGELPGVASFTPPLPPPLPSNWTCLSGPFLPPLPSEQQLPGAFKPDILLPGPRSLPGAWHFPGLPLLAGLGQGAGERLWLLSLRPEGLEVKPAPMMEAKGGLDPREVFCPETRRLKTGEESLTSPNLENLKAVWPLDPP
# In short: as §1
# [7] = biological target: T4, ETS2 (Homo sapiens, UniProt P15036 1-469)
# T4 sequence: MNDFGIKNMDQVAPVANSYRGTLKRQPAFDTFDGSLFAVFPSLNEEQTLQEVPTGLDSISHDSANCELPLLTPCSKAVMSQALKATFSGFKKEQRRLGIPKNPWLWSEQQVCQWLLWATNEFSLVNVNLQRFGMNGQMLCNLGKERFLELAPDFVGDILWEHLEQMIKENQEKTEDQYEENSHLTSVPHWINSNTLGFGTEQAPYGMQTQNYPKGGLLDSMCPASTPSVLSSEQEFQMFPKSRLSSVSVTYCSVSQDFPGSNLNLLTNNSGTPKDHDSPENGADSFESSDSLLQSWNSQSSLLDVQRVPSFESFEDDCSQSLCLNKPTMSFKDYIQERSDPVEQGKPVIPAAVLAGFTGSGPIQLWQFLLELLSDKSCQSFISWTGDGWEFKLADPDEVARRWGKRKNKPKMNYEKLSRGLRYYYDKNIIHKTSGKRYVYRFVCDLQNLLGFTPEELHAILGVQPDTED
# In short: as §1
# [8] = biological target: T5, SPDEF (Homo sapiens, UniProt O95238 1-335)
# T5 sequence: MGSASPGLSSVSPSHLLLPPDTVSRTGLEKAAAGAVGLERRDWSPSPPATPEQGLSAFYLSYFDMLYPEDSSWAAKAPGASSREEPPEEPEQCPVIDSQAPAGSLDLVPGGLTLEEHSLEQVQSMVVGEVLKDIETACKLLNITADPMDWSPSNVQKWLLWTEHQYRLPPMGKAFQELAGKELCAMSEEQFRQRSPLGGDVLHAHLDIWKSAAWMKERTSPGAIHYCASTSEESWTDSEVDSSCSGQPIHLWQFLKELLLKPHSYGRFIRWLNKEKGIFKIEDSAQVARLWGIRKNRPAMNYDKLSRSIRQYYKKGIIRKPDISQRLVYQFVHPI
# In short: as §1
# [9] = biological target: T6, ETV3 (Homo sapiens, UniProt P41162-2 1-143)
# T6 sequence: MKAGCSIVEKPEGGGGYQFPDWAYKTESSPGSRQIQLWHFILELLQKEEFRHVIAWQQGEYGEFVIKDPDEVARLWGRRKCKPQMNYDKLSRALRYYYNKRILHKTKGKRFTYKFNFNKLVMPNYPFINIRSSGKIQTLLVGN
# In short: as §1
# [10] = biological target: ETV6 (Homo sapiens, UniProt P41212 1-452)
# In short: as §1
# ELF4, sequence (Q99607 whole entry): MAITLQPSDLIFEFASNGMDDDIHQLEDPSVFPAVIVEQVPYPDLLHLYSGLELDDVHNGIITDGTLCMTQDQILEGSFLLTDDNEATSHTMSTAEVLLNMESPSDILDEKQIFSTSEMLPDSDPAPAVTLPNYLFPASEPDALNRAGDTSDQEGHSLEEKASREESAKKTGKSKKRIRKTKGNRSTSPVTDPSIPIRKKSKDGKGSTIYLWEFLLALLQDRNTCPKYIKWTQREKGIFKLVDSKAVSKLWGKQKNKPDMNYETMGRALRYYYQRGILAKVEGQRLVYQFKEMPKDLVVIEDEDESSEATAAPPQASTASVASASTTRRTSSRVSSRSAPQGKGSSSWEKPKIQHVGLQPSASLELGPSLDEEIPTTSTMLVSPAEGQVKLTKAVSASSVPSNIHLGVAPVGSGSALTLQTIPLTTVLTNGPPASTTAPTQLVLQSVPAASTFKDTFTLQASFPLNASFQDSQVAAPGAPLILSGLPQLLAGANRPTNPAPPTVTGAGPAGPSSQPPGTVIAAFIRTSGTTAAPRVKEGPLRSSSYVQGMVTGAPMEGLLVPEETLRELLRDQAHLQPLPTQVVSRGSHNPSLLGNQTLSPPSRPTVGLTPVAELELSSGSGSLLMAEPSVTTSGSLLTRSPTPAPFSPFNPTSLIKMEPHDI
# ETV6, sequence (P41212 whole entry): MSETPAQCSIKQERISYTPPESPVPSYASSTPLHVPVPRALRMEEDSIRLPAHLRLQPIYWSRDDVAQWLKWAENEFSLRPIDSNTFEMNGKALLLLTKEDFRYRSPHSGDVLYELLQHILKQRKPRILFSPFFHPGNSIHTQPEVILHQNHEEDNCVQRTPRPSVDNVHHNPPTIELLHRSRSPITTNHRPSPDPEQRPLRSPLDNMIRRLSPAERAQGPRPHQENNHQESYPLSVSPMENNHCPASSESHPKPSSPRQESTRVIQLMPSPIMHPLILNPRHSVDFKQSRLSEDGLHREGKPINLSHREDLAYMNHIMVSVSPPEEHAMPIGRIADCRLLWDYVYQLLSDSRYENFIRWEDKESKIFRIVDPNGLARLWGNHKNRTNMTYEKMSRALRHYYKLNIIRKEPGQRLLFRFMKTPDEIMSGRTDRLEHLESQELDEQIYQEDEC
# ETV5, sequence (P41161 whole entry, the tested form may be a part): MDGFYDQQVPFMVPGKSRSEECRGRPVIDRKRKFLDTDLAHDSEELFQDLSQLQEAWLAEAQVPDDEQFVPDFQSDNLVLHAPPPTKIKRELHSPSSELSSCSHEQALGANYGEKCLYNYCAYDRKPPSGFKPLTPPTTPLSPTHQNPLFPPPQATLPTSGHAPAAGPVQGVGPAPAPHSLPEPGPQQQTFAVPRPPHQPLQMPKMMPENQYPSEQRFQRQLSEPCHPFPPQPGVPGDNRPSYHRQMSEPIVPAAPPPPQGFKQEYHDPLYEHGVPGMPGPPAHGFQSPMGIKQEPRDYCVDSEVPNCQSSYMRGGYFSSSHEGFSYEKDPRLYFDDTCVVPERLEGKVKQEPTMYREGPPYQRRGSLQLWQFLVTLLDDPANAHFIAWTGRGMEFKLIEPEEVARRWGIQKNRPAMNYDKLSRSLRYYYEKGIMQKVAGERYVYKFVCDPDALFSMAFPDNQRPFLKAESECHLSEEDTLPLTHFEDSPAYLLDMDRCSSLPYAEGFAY
# ETV1, sequence (P50549 whole entry): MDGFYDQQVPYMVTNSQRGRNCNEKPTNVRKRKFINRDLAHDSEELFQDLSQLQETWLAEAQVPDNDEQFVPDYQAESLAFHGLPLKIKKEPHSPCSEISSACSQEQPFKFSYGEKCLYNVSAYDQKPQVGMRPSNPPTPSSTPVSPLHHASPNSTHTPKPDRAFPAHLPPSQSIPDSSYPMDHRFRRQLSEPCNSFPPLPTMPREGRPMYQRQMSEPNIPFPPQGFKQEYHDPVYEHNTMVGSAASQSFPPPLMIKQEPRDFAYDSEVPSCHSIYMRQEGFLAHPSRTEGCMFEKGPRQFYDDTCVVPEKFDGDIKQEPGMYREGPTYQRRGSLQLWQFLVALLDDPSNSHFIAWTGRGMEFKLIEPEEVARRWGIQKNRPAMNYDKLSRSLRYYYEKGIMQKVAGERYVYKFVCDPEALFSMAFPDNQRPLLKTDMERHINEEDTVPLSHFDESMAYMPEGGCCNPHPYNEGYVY
sequence,measurement,setting,value
ATGGTG,binding signal,[1],"1.18 fold enrichment (6-mer frequency, TF over GST control)"
same,binding signal,[2],"1.2 fold enrichment (6-mer frequency, TF over GST control)"
same,binding signal,[3],"1.14 fold enrichment (6-mer frequency, TF over GST control)"
same,binding signal,[4],"1.11 fold enrichment (6-mer frequency, TF over GST control)"
same,binding signal,[5],"1.13 fold enrichment (6-mer frequency, TF over GST control)"
same,binding signal,[6],"1.04 fold enrichment (6-mer frequency, TF over GST control)"
same,binding signal,[7],"1.14 fold enrichment (6-mer frequency, TF over GST control)"
same,binding signal,[8],"1.14 fold enrichment (6-mer frequency, TF over GST control)"
same,binding signal,[9],"1.04 fold enrichment (6-mer frequency, TF over GST control)"
same,binding signal,[10],"1.11 fold enrichment (6-mer frequency, TF over GST control)"
